Data reported in PMC7862700, “An all-to-all approach to the identification of sequence-specific readers for epigenetic DNA modifications on cytosine”.

Key:
Assay in all cases: DAPPL (digital affinity profiling via proximity ligation, sequencing); 10 mM Tris-HCl pH 7.5, 50 mM NaCl, 1 mM DTT, 4% glycerol, room temperature, 30 min; GST-TFs on glutathione beads, 16-mer random dsDNA library, 0.1% formaldehyde crosslink after washing; high values mean tight binding
[1] = biological target: T1, FEV (Homo sapiens, UniProt Q99581 1-238); conditions: protein: recombinant; tags: N-terminal GST; dsDNA, one strand shown
T1 sequence: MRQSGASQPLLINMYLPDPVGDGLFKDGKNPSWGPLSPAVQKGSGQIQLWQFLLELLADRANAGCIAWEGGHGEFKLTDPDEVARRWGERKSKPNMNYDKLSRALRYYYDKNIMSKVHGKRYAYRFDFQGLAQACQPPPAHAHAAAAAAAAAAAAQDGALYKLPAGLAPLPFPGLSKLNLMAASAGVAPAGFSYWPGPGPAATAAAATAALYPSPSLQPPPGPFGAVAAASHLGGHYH
Summary of the method: (§1)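 Binding signal is each hexamer's read frequency for a factor divided by its frequency in the tag-only sample. The factors were GST-fused human transcription factors from yeast, captured on glutathione beads, DNA-barcoded and pooled with that sample. Pools were incubated with 200 nmole of a random double-stranded 16-mer DNA library in Tris/NaCl/DTT/glycerol buffer at room temperature for 30 min, then washed, crosslinked with 0.1% formaldehyde, proximity-ligated with BsaI/T4 ligase (1 h, 37 °C), PCR-amplified and sequenced on an Illumina NextSeq500.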

[2] = biological target: ETV5 (Homo sapiens, UniProt P41161 1-510); conditions: protein: recombinant; tags: N-terminal GST; dsDNA, one strand shown
Chain of ETV5 (P41161 whole entry): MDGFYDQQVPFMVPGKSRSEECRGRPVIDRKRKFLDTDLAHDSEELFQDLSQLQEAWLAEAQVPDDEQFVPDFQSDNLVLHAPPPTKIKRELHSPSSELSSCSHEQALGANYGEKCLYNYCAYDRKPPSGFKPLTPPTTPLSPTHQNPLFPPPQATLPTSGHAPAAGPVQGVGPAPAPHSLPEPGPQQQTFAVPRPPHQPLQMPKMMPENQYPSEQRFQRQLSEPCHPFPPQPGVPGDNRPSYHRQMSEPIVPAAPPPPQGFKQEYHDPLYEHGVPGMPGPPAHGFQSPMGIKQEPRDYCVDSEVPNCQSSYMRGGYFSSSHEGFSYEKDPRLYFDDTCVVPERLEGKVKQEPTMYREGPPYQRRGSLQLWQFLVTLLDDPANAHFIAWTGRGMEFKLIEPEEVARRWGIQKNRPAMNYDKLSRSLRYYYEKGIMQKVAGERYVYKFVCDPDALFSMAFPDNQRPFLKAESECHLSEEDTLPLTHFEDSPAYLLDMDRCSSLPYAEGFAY
Summary of the method: as §1

[3] = biological target: HSF1 (Homo sapiens, UniProt Q00613 1-529); conditions: protein: recombinant; tags: N-terminal GST; chain copies: 3; dsDNA, one strand shown
Chain of HSF1 (Q00613 whole entry): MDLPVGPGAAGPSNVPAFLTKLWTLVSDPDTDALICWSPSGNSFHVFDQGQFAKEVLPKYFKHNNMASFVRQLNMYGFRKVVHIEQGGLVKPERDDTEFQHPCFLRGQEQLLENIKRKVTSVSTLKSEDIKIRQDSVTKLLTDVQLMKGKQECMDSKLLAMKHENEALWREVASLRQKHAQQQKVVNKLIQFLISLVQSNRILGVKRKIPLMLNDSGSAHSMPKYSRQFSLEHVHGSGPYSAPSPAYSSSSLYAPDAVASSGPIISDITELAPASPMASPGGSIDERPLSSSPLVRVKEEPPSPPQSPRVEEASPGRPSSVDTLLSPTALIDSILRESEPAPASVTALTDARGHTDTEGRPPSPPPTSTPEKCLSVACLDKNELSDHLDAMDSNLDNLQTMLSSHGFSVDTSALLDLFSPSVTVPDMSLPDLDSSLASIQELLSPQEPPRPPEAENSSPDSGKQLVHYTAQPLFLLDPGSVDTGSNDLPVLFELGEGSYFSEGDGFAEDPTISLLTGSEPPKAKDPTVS
Summary of the method: as §1

[4] = biological target: T2, SPIC (Homo sapiens, UniProt Q8N5J4 1-248); conditions: protein: recombinant; tags: N-terminal GST; dsDNA, one strand shown
T2 sequence: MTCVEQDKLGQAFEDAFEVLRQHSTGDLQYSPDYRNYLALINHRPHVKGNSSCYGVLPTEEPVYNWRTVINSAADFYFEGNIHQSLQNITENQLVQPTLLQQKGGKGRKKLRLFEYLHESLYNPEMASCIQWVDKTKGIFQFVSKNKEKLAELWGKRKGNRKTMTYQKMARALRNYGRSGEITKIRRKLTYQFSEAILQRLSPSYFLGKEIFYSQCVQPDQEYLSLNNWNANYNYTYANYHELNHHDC
Summary of the method: as §1

[5] = biological target: ELF4 (Homo sapiens, UniProt Q99607 1-663); conditions: protein: recombinant; tags: N-terminal GST; dsDNA, one strand shown
Chain of ELF4 (Q99607 whole entry): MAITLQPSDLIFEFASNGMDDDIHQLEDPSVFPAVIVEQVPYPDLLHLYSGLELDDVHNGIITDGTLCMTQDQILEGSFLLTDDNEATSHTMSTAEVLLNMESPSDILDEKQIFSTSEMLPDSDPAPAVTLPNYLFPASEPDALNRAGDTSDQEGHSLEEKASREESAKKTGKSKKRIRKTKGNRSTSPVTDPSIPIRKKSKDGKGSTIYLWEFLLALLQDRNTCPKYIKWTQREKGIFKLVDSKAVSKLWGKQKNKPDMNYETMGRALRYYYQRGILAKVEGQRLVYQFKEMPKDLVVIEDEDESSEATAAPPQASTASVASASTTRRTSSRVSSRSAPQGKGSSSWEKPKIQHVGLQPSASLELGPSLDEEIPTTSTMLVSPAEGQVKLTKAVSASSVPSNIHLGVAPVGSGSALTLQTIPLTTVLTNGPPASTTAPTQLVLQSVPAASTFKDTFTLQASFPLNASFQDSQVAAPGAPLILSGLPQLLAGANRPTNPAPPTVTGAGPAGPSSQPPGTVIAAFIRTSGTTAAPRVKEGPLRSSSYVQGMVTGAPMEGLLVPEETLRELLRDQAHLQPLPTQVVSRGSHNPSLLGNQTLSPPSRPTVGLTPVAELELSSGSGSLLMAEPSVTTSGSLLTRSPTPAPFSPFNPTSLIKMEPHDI
Summary of the method: as §1

[6] = biological target: T3, ELK4 (Homo sapiens, UniProt P28324-2 1-405); conditions: protein: recombinant; tags: N-terminal GST; dsDNA, one strand shown
T3 sequence: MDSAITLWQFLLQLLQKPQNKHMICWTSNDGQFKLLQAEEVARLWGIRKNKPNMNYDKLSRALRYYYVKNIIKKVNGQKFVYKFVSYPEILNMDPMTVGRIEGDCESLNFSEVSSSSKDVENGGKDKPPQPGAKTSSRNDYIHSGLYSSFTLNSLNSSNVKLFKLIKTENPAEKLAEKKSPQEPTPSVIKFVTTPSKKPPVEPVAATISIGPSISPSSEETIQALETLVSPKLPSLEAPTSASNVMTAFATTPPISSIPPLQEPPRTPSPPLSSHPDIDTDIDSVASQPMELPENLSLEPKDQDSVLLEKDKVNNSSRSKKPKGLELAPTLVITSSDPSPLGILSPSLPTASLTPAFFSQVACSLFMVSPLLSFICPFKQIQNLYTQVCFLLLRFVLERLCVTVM
Summary of the method: as §1

[7] = biological target: T4, ETV2 (Homo sapiens, UniProt O00321 1-342); conditions: protein: recombinant; tags: N-terminal GST; dsDNA, one strand shown
T4 sequence: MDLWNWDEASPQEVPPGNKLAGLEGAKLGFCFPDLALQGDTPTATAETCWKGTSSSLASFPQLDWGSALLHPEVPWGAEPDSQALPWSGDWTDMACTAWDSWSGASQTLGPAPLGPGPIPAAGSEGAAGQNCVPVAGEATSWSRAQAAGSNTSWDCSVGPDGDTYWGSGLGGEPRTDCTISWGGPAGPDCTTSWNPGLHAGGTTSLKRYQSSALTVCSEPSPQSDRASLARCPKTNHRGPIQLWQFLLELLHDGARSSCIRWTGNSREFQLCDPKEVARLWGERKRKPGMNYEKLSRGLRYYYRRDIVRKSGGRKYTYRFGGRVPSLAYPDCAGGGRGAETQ
Summary of the method: as §1

[8] = biological target: T5, ELF3 (Homo sapiens, UniProt P78545 1-371); conditions: protein: recombinant; tags: N-terminal GST; dsDNA, one strand shown
T5 sequence: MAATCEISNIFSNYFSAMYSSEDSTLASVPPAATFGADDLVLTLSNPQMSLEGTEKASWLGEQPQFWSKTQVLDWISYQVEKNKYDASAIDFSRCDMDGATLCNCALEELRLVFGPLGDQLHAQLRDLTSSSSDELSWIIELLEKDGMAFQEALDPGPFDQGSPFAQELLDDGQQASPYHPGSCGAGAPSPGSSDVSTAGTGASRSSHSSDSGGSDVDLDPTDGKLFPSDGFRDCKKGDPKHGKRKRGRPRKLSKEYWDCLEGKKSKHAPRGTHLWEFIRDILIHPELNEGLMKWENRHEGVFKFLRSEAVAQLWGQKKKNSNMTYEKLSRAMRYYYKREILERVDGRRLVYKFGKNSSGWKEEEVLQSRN
Summary of the method: as §1

[9] = biological target: CRX (Homo sapiens, UniProt O43186 1-299); conditions: protein: recombinant; tags: N-terminal GST; dsDNA, one strand shown
Chain of CRX (O43186 whole entry): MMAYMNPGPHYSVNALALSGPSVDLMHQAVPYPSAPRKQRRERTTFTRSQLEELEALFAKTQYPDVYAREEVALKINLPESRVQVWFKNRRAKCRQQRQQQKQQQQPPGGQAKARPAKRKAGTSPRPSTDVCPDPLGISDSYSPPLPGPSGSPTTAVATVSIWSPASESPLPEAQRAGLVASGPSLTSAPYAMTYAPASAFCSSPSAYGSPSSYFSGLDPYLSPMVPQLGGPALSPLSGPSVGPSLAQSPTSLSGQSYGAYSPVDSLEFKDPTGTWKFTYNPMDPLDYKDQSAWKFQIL
Summary of the method: as §1

[10] = biological target: ETV1 (Homo sapiens, UniProt P50549 1-477); conditions: protein: recombinant; tags: N-terminal GST; dsDNA, one strand shown
Chain of ETV1 (P50549 whole entry): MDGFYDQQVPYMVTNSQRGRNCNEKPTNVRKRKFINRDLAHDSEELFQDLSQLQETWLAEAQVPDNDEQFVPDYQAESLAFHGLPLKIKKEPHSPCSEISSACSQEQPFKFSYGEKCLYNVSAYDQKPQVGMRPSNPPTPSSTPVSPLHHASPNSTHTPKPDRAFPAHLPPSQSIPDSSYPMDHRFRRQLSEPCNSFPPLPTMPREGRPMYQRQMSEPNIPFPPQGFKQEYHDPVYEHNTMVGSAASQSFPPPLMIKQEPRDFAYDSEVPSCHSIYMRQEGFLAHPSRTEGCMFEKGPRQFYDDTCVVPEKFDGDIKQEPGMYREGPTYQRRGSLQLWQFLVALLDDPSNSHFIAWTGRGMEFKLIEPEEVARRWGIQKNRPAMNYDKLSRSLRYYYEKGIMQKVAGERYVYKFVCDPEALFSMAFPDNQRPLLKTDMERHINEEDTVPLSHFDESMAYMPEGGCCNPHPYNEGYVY
Summary of the method: as §1

[11] = biological target: T6, ERF (Homo sapiens, UniProt P50548 1-548); conditions: protein: recombinant; tags: N-terminal GST; dsDNA, one strand shown
T6 sequence: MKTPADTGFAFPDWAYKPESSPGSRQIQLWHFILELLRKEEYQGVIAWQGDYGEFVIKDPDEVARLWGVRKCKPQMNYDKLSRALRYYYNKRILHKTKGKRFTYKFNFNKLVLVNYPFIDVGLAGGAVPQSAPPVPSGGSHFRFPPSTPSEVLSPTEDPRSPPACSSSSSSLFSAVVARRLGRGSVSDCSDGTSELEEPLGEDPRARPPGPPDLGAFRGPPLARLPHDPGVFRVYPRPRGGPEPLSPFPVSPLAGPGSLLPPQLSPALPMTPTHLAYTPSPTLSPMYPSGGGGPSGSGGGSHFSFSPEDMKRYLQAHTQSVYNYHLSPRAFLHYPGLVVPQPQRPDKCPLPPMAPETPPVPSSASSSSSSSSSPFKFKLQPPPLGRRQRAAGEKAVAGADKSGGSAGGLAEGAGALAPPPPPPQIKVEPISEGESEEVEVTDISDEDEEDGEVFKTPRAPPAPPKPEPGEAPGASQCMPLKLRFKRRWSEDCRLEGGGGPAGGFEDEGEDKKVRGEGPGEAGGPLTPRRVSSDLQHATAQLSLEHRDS
Summary of the method: as §1

[12] = biological target: T7, ETV3L (Homo sapiens, UniProt Q6ZN32 1-361); conditions: protein: recombinant; tags: N-terminal GST; dsDNA, one strand shown
T7 sequence: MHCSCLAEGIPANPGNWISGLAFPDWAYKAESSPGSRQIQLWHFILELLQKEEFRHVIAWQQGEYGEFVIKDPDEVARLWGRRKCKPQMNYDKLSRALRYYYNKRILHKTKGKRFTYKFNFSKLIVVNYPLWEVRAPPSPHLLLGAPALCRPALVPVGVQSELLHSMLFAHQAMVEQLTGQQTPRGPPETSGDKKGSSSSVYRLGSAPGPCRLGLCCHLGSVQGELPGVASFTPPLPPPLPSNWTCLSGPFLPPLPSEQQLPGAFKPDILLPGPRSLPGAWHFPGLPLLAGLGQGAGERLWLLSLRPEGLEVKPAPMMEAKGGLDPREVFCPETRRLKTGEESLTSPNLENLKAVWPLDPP
Summary of the method: as §1

[13] = biological target: T8, ETS2 (Homo sapiens, UniProt P15036 1-469); conditions: protein: recombinant; tags: N-terminal GST; dsDNA, one strand shown
T8 sequence: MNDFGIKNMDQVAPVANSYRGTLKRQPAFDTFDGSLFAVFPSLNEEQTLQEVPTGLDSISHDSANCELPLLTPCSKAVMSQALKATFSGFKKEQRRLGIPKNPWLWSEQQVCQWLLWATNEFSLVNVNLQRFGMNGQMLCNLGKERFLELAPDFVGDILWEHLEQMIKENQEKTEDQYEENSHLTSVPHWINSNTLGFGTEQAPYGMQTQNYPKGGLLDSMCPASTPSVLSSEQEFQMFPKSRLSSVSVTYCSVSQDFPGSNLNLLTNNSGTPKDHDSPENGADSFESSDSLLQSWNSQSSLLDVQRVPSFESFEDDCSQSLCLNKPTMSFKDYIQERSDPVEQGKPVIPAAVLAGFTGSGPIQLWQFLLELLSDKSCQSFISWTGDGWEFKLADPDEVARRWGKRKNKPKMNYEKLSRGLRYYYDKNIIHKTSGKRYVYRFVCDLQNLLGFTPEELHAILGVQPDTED
Summary of the method: as §1

[14] = biological target: T9, SPDEF (Homo sapiens, UniProt O95238 1-335); conditions: protein: recombinant; tags: N-terminal GST; dsDNA, one strand shown
T9 sequence: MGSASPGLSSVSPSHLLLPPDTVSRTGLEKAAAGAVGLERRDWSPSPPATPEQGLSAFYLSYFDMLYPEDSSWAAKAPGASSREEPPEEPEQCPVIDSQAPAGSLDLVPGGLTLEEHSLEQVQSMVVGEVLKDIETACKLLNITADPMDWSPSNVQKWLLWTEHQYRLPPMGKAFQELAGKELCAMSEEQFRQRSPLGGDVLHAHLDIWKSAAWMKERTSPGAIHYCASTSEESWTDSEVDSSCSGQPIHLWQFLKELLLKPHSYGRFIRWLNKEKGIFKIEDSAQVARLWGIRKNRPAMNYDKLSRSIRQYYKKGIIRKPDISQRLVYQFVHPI
Summary of the method: as §1

[15] = biological target: T10, ETV7 (Homo sapiens, UniProt Q9Y603 1-341); conditions: protein: recombinant; tags: N-terminal GST; dsDNA, one strand shown
T10 sequence: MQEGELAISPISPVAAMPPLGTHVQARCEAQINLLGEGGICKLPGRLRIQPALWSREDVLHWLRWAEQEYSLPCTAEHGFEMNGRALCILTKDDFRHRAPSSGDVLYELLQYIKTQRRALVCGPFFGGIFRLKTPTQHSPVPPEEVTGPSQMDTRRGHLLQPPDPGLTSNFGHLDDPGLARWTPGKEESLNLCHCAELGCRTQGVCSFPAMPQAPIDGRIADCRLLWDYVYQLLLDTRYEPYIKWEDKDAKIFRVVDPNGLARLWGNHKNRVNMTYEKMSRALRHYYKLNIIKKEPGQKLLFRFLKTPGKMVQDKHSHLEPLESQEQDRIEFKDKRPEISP
Summary of the method: as §1

[16] = biological target: T11, ELF5 (Homo sapiens, UniProt Q9UKW6-2 1-255); conditions: protein: recombinant; tags: N-terminal GST; dsDNA, one strand shown
T11 sequence: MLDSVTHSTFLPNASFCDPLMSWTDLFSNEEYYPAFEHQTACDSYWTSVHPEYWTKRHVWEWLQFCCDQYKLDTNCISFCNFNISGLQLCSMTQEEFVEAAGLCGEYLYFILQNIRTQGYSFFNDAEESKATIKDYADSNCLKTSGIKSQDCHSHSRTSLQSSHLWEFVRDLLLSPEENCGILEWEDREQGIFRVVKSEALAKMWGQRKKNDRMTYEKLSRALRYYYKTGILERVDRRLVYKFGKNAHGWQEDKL
Summary of the method: as §1

[17] = biological target: T12, ETV3 (Homo sapiens, UniProt P41162-2 1-143); conditions: protein: recombinant; tags: N-terminal GST; dsDNA, one strand shown
T12 sequence: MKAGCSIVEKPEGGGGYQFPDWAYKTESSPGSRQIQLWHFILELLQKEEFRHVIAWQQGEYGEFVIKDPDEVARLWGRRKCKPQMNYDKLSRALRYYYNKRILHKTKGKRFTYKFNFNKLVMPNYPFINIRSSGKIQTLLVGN
Summary of the method: as §1

[18] = biological target: ETV6 (Homo sapiens, UniProt P41212 1-452); conditions: protein: recombinant; tags: N-terminal GST; dsDNA, one strand shown
Chain of ETV6 (P41212 whole entry): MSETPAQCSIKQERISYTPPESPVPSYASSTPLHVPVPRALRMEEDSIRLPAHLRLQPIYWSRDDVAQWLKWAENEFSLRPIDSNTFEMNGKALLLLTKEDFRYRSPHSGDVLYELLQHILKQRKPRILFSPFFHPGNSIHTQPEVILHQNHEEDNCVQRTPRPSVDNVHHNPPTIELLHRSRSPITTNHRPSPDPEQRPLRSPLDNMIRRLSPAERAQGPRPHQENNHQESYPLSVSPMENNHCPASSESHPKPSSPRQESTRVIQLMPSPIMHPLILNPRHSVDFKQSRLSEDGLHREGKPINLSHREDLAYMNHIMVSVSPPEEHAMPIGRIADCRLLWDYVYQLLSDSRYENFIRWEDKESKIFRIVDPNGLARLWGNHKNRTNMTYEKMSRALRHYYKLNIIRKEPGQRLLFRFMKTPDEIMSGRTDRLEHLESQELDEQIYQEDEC
Summary of the method: as §1

TTGCTA
binding signal [1]: 1.24 fold enrichment (6-mer frequency, TF over GST control)
binding signal [2]: 1.3 fold enrichment (6-mer frequency, TF over GST control)
binding signal [3]: 1.48 fold enrichment (6-mer frequency, TF over GST control)
binding signal [4]: 1.4 fold enrichment (6-mer frequency, TF over GST control)
binding signal [5]: 1.29 fold enrichment (6-mer frequency, TF over GST control)
binding signal [6]: 1.46 fold enrichment (6-mer frequency, TF over GST control)
binding signal [7]: 1.35 fold enrichment (6-mer frequency, TF over GST control)
binding signal [8]: 1.31 fold enrichment (6-mer frequency, TF over GST control)
binding signal [9]: 1.5 fold enrichment (6-mer frequency, TF over GST control)
binding signal [10]: 1.37 fold enrichment (6-mer frequency, TF over GST control)
binding signal [11]: 1.37 fold enrichment (6-mer frequency, TF over GST control)
binding signal [12]: 1.35 fold enrichment (6-mer frequency, TF over GST control)
binding signal [13]: 1.33 fold enrichment (6-mer frequency, TF over GST control)
binding signal [14]: 1.31 fold enrichment (6-mer frequency, TF over GST control)
binding signal [15]: 1.37 fold enrichment (6-mer frequency, TF over GST control)
binding signal [16]: 1.21 fold enrichment (6-mer frequency, TF over GST control)
binding signal [17]: 1.28 fold enrichment (6-mer frequency, TF over GST control)
binding signal [18]: 1.23 fold enrichment (6-mer frequency, TF over GST control)
